Compound activity: PubChem BioAssay, Buhrlage Lab, Dana-Farber Cancer Institute and Novartis Institutes for BioMedical Research (Cambridge, Mass)
Most compounds without a hit are left out; they make up all but 9.2% or so of the library.
USP8 block – human USP8 deubiquitinase inhibition; purified USP8, Ub-rhodamine cleavage fluorescence, 30 min; AID 1645853; 47,000 compounds, 4.2% hits; inhibition, % at 20 µM
OTUD3 block – inhibitors of human OTUD3 deubiquitinase; inhibition, % at 25 µM; AID 1645858; 47,000 compounds, 0.7% hits; purified OTUD3, Ub-rhodamine fluorescence, 2 h; Q5T2D3
USP7 inh – inhibitors of human USP7 deubiquitinase. Q93009. purified USP7, Ub-rhodamine cleavage fluorescence. inhibition, % at 20 µM. 47,000 compounds, 0.3% hits
USP17 block – blocks human USP17 ubiquitin-rhodamine cleavage; A8MUK1; purified USP17, Ub-rhodamine cleavage fluorescence, 3 h; inhibition, % at 50 µM; 47,000 compounds, 6.5% hits; AID 1645855
UCHL1 inh – human UCHL1 deubiquitinase inhibition. P09936. 47,000 compounds, 0.2% hits. purified UCHL1, Ub-rhodamine cleavage fluorescence. inhibition, % at 20 µM
USP10 inh – blocks human USP10 ubiquitin-rhodamine cleavage; Q14694; purified USP10, Ub-rhodamine fluorescence, 60 min; inhibition, % at 20 µM; 47,000 compounds, 1.1% hits
* marks the source's active call; other numbers are inactive results; . = not tested or not shown. No stated cut-off is given here; in the data, active means inhibition above about 30%; inactive means the rest.

SMILES	USP8 block	OTUD3 block	USP7 inh	USP17 block	UCHL1 inh	USP10 inh
CC(C)(C)C(=O)COC(=O)c1c2c(nc3ccccc13)CCCCC2	10.0	3.0	-18.5	11.1	7.4	0.6
Cc1cccc(CCN2C(=O)CCc3c(C)nc(C4CCCNC4)nc32)c1 (configuration not stated)	-2.1	15.7	32.9*	14.5	4.4	0.2
COc1ccccc1C(=O)Nc1cc(-c2cccnc2)no1	17.1	16.2	4.0	14.7	1.9	4.4
Cc1cccn2c(=O)c(C(=O)N3CCC4(CC3)OCCO4)cnc12	-239.3	22.5	4.6	11.3	0.3	1.5
Cc1ccccc1NC(=O)CCc1nnc2ccc(N3CCC(C)CC3)nn12	1.6	1.3	-8.8	-4.3	0.0	-0.3
CC(C)c1nc(C2CCCN2C(=O)c2cc(C3CC3)[nH]n2)no1 (configuration not stated)	12.3	5.1	0.8	3.7	-1.5	-3.1
Cc1cccc(-c2nc3n(CC(=O)Nc4ccc(Cl)cc4)c(C)cc(=O)n3n2)c1	8.2	7.7	11.3	68.2*	0.4	13.0
CCOC(=O)C1CCCN(C(=O)C(=O)c2cn(CC(=O)N3CCCCC3)c3ccccc23)C1 (configuration not stated)	79.9*	2.9	1.8	34.3*	5.4	-3.9
COc1ccccc1C(=O)Nc1cc(-c2ccc(F)c(F)c2)no1	17.4	9.6	3.5	33.4*	0.1	8.6
COc1cccc(CNC(=O)c2ccccc2OCc2ccccc2)c1	10.5	17.1	-17.9	31.2*	7.4	17.6
Fc1ccc(C2(c3nnc(-c4ccccc4)o3)CCOCC2)cc1	-3.5	-1.5	-9.4	-5.0	-2.0	1.4
Cc1ccccc1-c1nc2[nH]c(=O)cc(NC(=O)Cc3ccccc3)n2n1	-11.3	-42.9	-13.4	-67.2	-29.8	-7.6
O=C(c1cnc2ccccc2n1)N1CCC(S(=O)(=O)c2ccc(-c3ccco3)cc2)CC1	55.9*	-3.2	20.7	44.3*	17.4	21.2
CCCn1c(=O)c2sccc2n2c(CCC(=O)N3CCc4ccccc4C3)nnc12	87.4*	7.3	2.9	.	2.2	1.7
O=C(Cn1c(=O)n(Cc2ccccc2)c(=O)c2nscc21)NCc1ccco1	20.1	3.3	-28.0	41.9*	-0.9	2.3
O=C(Nc1ccc2ccccc2c1)C(=O)C1C(=O)Nc2ccccc21 (configuration not stated)	61.8*	-12.8	2.6	-22.1	1.6	7.1
O=C(Nc1ccc2nc3n(c(=O)c2c1)CCCC3)c1ccc(F)cc1Cl	-0.8	-13.3	-5.1	-6.5	-0.5	-4.4
CC(=O)c1ccc(NC(=O)CSc2nc3nc(C)ccc3o2)cc1	-58.2	-2.3	1.1	46.2*	-1.3	11.3
O=C(NCCc1ccccc1)c1cccc(N2CCCCS2(=O)=O)c1	1.2	2.6	4.4	-21.0	-0.1	-1.5
COc1cccc(C(=O)NCCSc2ccc(Cl)cc2)c1	22.9	19.6	4.5	34.9*	6.3	9.3
Cc1c(-c2ccccc2)c(=O)oc2cc(OC(=O)c3cccs3)ccc12	11.4	-10.3	-11.7	-1.9	-0.1	6.5
O=C(NC1CC1)c1cc(-c2cccnc2)n(-c2ccccc2)n1	15.8	11.8	8.2	16.3	3.2	2.8
O=C(NCc1ccc(Cl)cc1)c1ccc(N2CCCS2(=O)=O)cc1	6.8	8.1	10.4	64.2*	2.2	13.3
O=C(COc1ccc(N2CC(C(=O)NCc3ccc4c(c3)OCO4)CC2=O)cc1)Nc1ccc(Cl)cc1 (configuration not stated)	24.9	9.7	22.5	36.1*	4.2	38.2*
CCn1nccc1C(=O)N1CC(C(=O)NC2CCCC2)C2(CCOCC2)C1 (configuration not stated)	1.1	0.2	0.5	0.1	-3.0	-0.6
COc1ccc(NC(=O)NC(COC(=O)Nc2ccc(OC)cc2)c2ccccc2)cc1 (configuration not stated)	25.4	29.5	7.2	59.9*	2.8	14.7
Cn1c(=O)n(Cc2ccc(Cl)cc2)c2cncnc21	-0.2	9.1	-15.6	14.8	4.2	1.0
Cc1ccc(NC(=O)Cn2c(C)ccc(NC(=O)Nc3cccc(C)c3)c2=O)cc1	12.8	-0.8	5.4	-2.2	-5.5	5.1
O=C(NCc1ccc(Cl)cc1)c1cccc(N2C(=O)CCS2(=O)=O)c1	10.1	8.5	-3.7	8.6	0.0	-11.2
